Screening data as filed in PubChem BioAssay.
An excerpt weighted towards active compounds, which were near 4.8% of everything screened.
DAX1 inh-1: DAX1 (NR0B1) inhibition, primary screen; inhibition, % at 6.8 µM; AID 652010; hit rate 1.1% among 370,000; HEK293T StAR-luciferase reporter, SF-1/DAX-1 repression relief;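 active = inhibition above the mean over all tested compounds plus 3 SD, cut at about 3.6% in these data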;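 also: higher inhibition means more luminescence from relief of DAX-1 repression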
DAX1 inh-2: inhibits human nuclear receptor DAX1 | HEK293 Gal4-DAX1 luciferase reporter, luminescence | inhibition, % at 6.75 µM | hit rate 0.99% among 340,000;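 active = inhibition above the mean over all tested compounds plus 3 SD, cut at about 4.2% in these data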;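 also: inhibition shows as a rise in luminescence from relieved DAX1 repression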
Target sequence (P51843 207-470 limits assumed): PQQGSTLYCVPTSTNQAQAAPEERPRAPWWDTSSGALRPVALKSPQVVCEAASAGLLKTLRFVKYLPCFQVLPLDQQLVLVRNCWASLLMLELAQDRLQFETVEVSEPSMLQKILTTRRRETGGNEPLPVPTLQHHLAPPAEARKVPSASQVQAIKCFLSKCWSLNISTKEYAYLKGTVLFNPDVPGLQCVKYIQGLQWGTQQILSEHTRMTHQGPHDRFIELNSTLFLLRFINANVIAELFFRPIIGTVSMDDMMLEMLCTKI
hcDAF12 agonist: activators of H. contortus DAF-12 nuclear receptor; HEK293 hcDAF-12 lit1-tk-luc reporter, luminescence; 0% DMSO, 100% Δ7-dafachronic acid; hit rate 1.4% among 370,000; activation, % at 6.8 µM;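 active = activation above the mean of all tested compounds plus 3 SD, cut at about 5.5% in these data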
SMARCA2 activ: activators of SMARCA2 function | MG213 cells, MMTV-luciferase reporter, dexamethasone, overnight | activation, % at 9.1 µM | hit rate 1% among 370,000; in the data active = activation above about 7.8%
ssDAF-12 act: S. stercoralis DAF-12 activation, primary screen; hit rate 1% among 370,000; activation, % at 6.8 µM; HEK293 ssDAF-12/GRIP1 lit1-tk-luc reporter, luminescence; % of 3 µM dafachronic acid response;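 active = activation above the mean over all tested compounds plus 3 SD, cut at about 0.9% in these data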
hgDAF12 agonist: agonists of H. glycines DAF-12 nuclear receptor | activation, % at 6.8 µM | HEK293 GAL4-hgDAF12 UAS-luciferase reporter, agonist luminescence; normalized to butyrate control | hit rate 1.8% among 370,000;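 active = activation above a cutoff set at the mean of all screened compounds plus 3 SD, cut at about 10% in these data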
SMARCA2 conf: confirmation of SMARCA2 (BRM) function activators. shares compounds with SMARCA2 activ. MG213 cells, MMTV-luciferase with dexamethasone, luminescence, overnight; MG213 cells expressing E1A, Rb sequestered; DMSO wells 0%, reference activator 100%. activation, % at 9.1 µM. hit rate 30% among 3,500;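 active = activation above its plate's cutoff, the mean activation of tested wells plus 3 SD, cut at about 7.9% in these data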
GAL4-VP16 Luc: activates GAL4-VP16 luciferase, flagging SMARCA2 activator hits; activation, % at 9.1 µM; shares compounds with SMARCA2 activ; AID 686939; hit rate 41% among 3,500; HEK293 GAL4-VP16 pG5luc reporter, luciferase luminescence; scaled: DMSO wells 0%, SAHA wells 100%;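 active = activation above the solvent-only control well mean plus 3 SD, averaged across control plates, cut at about 5.2% in these data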
Large screens that a line does not name were inactive (follow-up assays come after a bar, where shown).

Cc1cc2nc(-c3ccc(SCC(=O)N4CCN(C(=O)c5ccco5)CC4)nc3)[nH]c2cc1C	SMARCA2 activ 10 | SMARCA2 conf 9.2 | GAL4-VP16 Luc 8.8
Cn1c(NCc2ccc(Cl)cc2)nc2ccccc21	SMARCA2 activ 8.3, ssDAF-12 act 1.5, hgDAF12 agonist 13 | SMARCA2 conf 8.3 | GAL4-VP16 Luc 11
Cc1cc(C)cc(NC(=O)NC2CCN(S(=O)(=O)c3ccc(F)cc3)CC2)c1	none (no result: DAX1 inh-2)
CSc1ncc(OCc2ccccc2)c(=O)[nH]1	SMARCA2 activ 10 | SMARCA2 conf inactive | GAL4-VP16 Luc inactive
O=C(Nc1nc(=O)c2ccccc2s1)c1ccc(F)cc1	SMARCA2 activ 19.5 | SMARCA2 conf 8.1 | GAL4-VP16 Luc 8.0
COC(=O)C1=C(C(=O)OC)C2CCCC1C1N=NN(c3ccccc3)C21 (configuration not stated)	none (no result: DAX1 inh-2)
Cc1cc2cc3c(cc2nc1SCC(=O)N1CCOCC1)OCO3	SMARCA2 activ 8.4 | SMARCA2 conf inactive | GAL4-VP16 Luc inactive
Cn1c(/C=C/c2ccc(Cl)cc2)nc2ccccc2c1=O	SMARCA2 activ 8.7 | SMARCA2 conf inactive | GAL4-VP16 Luc 6.1
O=C(COn1nnc2ccccc21)NCC1CCCCC1	SMARCA2 activ 8.8 | SMARCA2 conf inactive | GAL4-VP16 Luc inactive
CC1(C)OC(=O)C2=C(C[C@@H](CCC(F)(F)F)O[C@H]2c2ccc(F)cc2)O1	SMARCA2 activ 8.2 (no result: DAX1 inh-2) | SMARCA2 conf inactive | GAL4-VP16 Luc inactive
O=c1c2ccccc2n(Cc2ccccc2)n1[C@@H](Cc1ccccc1)Cn1cc(-c2ccc(-c3ccccc3)cc2)nn1	none (no result: DAX1 inh-2)
COc1ccc(-c2cc(C(=O)N(C3CCCCC3)C3CCCCC3)no2)cc1	none (no result: DAX1 inh-2)
Cc1nn(CC(=O)NCCCN2CCN(Cc3ccccc3)CC2)c(=O)c2cc(-c3ccccc3)nn12	SMARCA2 activ 8.5 | SMARCA2 conf inactive | GAL4-VP16 Luc inactive
Cc1ccccc1NC(=O)OC1CCC12CCCCC2 (configuration not stated)	none (no result: DAX1 inh-2)
O=C(Nc1ccncc1)c1cc(-c2ccc(Cl)cc2)nc2ccccc12	none (no result: DAX1 inh-2)
CCOC(=O)CC[C@@]1(C(=O)OCC)C[C@@H](CC(=O)N2CCOCC2)C(=O)N2CCCC=C21	none (no result: DAX1 inh-2)
CC(C)(C)c1ccc(C(=O)NCC(=O)NCc2ccccn2)cc1	SMARCA2 activ 8.4 | SMARCA2 conf inactive | GAL4-VP16 Luc inactive
COc1ccc(C(=O)COC(=O)c2cccs2)cc1	DAX1 inh-1 3.7, SMARCA2 activ 10.9, hgDAF12 agonist 11.3 | SMARCA2 conf inactive | GAL4-VP16 Luc 10.0
O=C(Nc1nnc(-c2cccnc2)s1)c1cnc2ccccc2c1	SMARCA2 activ 8.0 (no result: DAX1 inh-2) | SMARCA2 conf inactive | GAL4-VP16 Luc inactive
CN1CCCN(Cc2cccc3ccccc23)CC1	none
COCCCNC(=O)C[C@H]1C[C@@]2(C(=O)OC)C(=C[C@H](C(C)C)O[C@@H]2C2CC2)N(CCc2ccc(OC)c(OC)c2)C1=O	none (no result: DAX1 inh-2)
COC(=O)[C@]12C[C@H](CC(=O)NCC3CCCCC3)C(=O)N(Cc3cccc4ccccc34)C1=C[C@H](COCc1ccccc1)O[C@@H]2C	none (no result: DAX1 inh-2)
Cc1ccc(/C(C#N)=C\c2ccc(N3CCOCC3)o2)cc1	SMARCA2 activ 9.1 | SMARCA2 conf 13.7 | GAL4-VP16 Luc 21.2
CCc1ccccc1NC(=O)C1COc2ccccc2O1 (configuration not stated)	none
COc1cc(C)ccc1OCCCOc1ccccc1Cl	SMARCA2 activ 9.5 | SMARCA2 conf 13 | GAL4-VP16 Luc 8.9
COc1ccc(N2CCCN(CC(=O)Nc3ccc(Cl)cc3)CC2)cc1	none (no result: DAX1 inh-2)
CCOC(=O)N1CCN(C(=O)C[C@H]2C[C@@]3(C(=O)OC)C(=C[C@H](C4CCCC4)O[C@@H]3C)N(CCC3=CCCCC3)C2=O)CC1	none (no result: DAX1 inh-2)
COc1ccc(/C=N\NC(=O)c2nn(C)cc2Cl)cc1CN1CCOCC1	SMARCA2 activ 10.5 | SMARCA2 conf inactive | GAL4-VP16 Luc inactive
COC(=O)CNc1c(-c2ccccc2)nc2ccc(Br)cn12	SMARCA2 activ 14.2 | SMARCA2 conf 10.8 | GAL4-VP16 Luc 6.8
